# In the supplement of paper PMC10849652:
# The full data set covers some 8,800 targets. This sample favours those with a hit. About 0.5% of all pairs of compound and target were hits. Values without a mark were called inactive.
# Tests used:
# Assay in all cases: log2 fold change, soluble protein after heating vs DMSO (PISA); higher = thermal stabilisation; K562 lysate, 10 uM; active = over 0.2 and 3.5 SD of the protein, either way, in both replicates (recomputed)
# [1] = compound: NCC(=O)Nc1ccc(-n2nc(C(F)(F)F)cc2-c2ccc3c(ccc4ccccc43)c2)cc1
# Procedure, shortened: (§1)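 A 30 min treatment with 10 μM compound was applied to crude K562 extract at 1 mg/mL protein in PBS pH 7.4 with 1 mM MgCl2. Heating for 3 min spanned 48°C-58°C, after which aliquots were pooled, adjusted to 0.5% NP-40 at 4°C and spun at 21,000xg for 90 min. TMTpro 16plex LC-MS/MS of the supernatant, with channel sums equalised, gave values recorded as log-two fold change in thermal stability against solvent controls, from duplicates.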
# vorinostat = compound: O=C(CCCCCCC(=O)Nc1ccccc1)NO [vorinostat]
# Procedure, shortened: as §1
# silmitasertib = compound: O=C(O)c1ccc2c(c1)nc(Nc1cccc(Cl)c1)c1ccncc12 [silmitasertib]
# Procedure, shortened: as §1
# [2] = compound: O=C1NC(=O)C(c2cnc3ccccn23)=C1c1cn2c3c(cc(F)cc13)CN(C(=O)N1CCCCC1)CC2
# Procedure, shortened: as §1
# entospletinib = compound: c1cn2cc(-c3ccc4cn[nH]c4c3)nc(Nc3ccc(N4CCOCC4)cc3)c2n1 [entospletinib]
# Procedure, shortened: as §1
# UniProt Q9Y487, sequence (Q9Y487 whole entry, looked up): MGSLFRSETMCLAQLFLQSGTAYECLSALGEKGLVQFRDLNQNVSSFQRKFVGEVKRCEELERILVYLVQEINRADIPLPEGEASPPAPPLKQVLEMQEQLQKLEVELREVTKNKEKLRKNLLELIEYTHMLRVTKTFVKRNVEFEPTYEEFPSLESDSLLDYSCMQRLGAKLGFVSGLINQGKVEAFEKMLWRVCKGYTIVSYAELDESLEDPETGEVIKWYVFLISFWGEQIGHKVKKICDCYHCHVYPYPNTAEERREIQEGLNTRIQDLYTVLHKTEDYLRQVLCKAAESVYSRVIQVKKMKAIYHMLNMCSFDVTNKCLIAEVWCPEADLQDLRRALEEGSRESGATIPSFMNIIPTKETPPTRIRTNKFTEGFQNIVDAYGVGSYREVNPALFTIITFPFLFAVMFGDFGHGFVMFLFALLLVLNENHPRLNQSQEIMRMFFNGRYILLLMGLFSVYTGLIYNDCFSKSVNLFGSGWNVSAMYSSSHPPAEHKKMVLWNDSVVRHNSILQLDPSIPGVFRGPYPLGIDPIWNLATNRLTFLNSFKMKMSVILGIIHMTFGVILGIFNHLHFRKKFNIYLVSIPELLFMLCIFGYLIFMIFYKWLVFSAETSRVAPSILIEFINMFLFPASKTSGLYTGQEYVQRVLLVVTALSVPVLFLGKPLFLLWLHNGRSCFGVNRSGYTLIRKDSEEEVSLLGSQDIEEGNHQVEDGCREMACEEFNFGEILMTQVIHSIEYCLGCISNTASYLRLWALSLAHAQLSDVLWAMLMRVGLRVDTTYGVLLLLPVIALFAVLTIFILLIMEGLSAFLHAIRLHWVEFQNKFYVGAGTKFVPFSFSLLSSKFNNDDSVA
# UniProt Q8WUX2, sequence (Q8WUX2 whole entry, looked up): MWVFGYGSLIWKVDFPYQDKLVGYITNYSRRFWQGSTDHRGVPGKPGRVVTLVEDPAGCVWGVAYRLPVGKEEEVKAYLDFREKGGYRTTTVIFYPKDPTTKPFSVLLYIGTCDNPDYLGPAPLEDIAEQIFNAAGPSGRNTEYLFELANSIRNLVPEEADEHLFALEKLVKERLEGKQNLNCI
# UniProt Q14692, sequence (Q14692 whole entry, looked up): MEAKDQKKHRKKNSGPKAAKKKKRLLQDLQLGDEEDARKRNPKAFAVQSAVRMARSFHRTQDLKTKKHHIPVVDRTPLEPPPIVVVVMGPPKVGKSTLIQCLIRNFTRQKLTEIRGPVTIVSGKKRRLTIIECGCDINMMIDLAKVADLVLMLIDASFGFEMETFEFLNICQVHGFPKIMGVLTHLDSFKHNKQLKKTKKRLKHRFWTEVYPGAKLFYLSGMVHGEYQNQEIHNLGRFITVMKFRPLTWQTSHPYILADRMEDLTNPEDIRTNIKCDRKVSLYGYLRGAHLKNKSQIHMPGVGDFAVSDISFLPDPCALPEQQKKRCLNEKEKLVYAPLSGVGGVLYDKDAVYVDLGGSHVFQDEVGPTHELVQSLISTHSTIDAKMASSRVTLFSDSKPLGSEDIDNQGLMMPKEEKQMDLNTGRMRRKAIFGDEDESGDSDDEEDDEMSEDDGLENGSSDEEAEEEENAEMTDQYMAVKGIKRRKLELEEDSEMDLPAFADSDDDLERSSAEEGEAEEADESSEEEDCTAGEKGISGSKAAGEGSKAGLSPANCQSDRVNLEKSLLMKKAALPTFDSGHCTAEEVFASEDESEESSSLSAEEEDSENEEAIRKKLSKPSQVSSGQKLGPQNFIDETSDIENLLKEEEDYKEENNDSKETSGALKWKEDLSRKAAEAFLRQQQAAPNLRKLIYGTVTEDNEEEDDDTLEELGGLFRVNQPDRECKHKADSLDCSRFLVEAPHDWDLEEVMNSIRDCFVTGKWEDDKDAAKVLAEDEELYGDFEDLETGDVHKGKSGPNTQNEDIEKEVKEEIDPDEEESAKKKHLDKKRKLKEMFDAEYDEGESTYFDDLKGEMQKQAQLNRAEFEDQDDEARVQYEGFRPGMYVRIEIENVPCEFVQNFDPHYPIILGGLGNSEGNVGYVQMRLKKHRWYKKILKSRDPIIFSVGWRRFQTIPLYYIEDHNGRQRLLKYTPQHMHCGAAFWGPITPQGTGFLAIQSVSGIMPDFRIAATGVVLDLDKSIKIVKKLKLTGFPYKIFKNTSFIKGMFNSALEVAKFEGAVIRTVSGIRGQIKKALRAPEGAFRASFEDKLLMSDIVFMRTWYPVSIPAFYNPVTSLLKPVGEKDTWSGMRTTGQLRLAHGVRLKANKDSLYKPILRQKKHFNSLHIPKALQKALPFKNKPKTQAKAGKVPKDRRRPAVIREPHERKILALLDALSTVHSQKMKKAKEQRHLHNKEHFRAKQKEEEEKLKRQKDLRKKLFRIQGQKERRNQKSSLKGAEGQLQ
# UniProt Q8N7R7, sequence (Q8N7R7 whole entry, looked up): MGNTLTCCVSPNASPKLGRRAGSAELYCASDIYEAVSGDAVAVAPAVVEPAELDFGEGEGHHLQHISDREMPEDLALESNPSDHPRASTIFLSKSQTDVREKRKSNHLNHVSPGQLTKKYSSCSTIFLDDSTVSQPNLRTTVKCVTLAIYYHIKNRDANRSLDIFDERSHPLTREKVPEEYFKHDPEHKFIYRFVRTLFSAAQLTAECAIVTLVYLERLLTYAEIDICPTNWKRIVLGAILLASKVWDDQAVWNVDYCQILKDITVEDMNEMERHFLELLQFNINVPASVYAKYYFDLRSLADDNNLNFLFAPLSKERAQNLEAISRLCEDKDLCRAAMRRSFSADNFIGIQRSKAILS
# UniProt Q15834, sequence (Q15834 whole entry, looked up): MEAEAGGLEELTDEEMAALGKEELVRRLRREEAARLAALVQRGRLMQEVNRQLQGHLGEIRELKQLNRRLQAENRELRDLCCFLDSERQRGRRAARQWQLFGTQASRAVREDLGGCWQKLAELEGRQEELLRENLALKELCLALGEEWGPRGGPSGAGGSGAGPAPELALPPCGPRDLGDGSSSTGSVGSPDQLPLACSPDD
# UniProt P55211, sequence (P55211 whole entry, looked up): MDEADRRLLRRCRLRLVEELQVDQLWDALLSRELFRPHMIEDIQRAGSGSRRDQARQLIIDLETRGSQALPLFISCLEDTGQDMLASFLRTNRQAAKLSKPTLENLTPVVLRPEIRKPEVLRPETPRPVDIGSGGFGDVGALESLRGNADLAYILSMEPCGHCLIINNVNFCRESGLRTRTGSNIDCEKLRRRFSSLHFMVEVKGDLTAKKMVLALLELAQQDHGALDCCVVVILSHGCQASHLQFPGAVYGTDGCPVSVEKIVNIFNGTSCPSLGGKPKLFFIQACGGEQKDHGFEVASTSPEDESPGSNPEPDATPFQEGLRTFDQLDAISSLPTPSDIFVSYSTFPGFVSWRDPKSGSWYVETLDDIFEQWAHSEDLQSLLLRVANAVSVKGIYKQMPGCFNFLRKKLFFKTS
# UniProt P83916, sequence (P83916 whole entry, looked up): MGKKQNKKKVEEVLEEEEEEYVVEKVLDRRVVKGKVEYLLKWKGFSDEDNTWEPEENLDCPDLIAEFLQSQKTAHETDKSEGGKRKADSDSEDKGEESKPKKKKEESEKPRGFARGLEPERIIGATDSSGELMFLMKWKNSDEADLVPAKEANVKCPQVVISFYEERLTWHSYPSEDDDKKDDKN
# UniProt P49589, sequence (P49589 whole entry, looked up): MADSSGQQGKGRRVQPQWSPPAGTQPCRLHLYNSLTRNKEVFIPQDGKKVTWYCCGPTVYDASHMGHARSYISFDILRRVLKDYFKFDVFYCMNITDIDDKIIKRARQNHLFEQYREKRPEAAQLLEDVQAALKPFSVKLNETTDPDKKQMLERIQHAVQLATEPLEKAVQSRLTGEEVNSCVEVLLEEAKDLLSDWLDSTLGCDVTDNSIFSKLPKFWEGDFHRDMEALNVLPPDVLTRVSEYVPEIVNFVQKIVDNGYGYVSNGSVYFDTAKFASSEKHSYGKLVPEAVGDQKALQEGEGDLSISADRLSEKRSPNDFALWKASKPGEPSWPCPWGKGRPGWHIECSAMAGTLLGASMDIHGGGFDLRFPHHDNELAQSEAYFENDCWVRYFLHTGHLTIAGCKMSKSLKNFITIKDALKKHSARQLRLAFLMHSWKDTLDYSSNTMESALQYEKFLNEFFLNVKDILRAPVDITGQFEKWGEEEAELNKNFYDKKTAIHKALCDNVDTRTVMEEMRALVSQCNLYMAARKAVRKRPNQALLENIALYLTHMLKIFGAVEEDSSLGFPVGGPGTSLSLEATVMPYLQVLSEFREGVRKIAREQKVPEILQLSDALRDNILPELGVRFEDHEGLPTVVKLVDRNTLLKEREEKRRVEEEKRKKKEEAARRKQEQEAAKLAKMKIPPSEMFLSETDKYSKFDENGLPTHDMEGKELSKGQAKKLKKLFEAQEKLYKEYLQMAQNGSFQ
# UniProt O95429, sequence (O95429 whole entry, looked up): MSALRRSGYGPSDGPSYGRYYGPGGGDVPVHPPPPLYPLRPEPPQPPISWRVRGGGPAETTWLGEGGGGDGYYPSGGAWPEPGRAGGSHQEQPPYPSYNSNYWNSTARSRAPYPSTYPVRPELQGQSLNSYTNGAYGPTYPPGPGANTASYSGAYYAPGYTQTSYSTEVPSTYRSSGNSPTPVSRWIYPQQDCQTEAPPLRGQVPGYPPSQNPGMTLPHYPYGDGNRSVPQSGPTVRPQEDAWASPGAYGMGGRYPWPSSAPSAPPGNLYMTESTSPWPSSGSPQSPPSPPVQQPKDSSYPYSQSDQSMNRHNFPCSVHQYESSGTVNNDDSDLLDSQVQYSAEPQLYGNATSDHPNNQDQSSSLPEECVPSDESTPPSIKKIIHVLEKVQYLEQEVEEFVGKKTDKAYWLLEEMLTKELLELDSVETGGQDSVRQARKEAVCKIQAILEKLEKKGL
# UniProt P16152, sequence (P16152 whole entry, looked up): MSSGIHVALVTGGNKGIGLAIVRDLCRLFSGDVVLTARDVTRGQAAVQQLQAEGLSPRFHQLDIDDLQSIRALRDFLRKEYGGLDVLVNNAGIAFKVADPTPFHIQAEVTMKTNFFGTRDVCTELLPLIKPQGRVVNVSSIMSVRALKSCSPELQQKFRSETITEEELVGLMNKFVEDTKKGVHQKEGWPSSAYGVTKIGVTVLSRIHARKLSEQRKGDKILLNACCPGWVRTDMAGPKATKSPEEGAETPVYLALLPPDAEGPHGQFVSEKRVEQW
Target,log2 fold change [1],log2 fold change (vorinostat),log2 fold change (silmitasertib),log2 fold change [2],log2 fold change (entospletinib)
CCDC22 (UniProt O60826),0.056,-0.222 (active),0.022,0.014,-0.021
CCAR2 (UniProt Q8N163),0.01,-0.399 (active),0.002,-0.02,0.02
ATRIP (UniProt Q8WXE1),-0.088,-0.28,0.229,0.039,-0.009
C8orf37 (UniProt Q96NL8),0.206,0.084,0.044,0.008,-0.035
BAG4 (UniProt O95429),-0.013,0.03,-0.067,-0.025,0.007
CBR1 (UniProt P16152),-0.01,-0.377 (active),-0.024,0.033,0.006
ATM (UniProt Q13315),0.058,-0.093,0.118,-0.033,0.036
ATP2B4 (UniProt P23634),-0.026,-0.042,-0.003,-0.079,-0.042
CCDC186 (UniProt Q7Z3E2),0.052,0.005,0.057,0.012,-0.01
CCDC85B (UniProt Q15834),-0.039,0.088,0.042,-0.077,-0.397
ATP6V0A2 (UniProt Q9Y487),-0.033,0.127,-0.016,-0.021,0.012
CANX isoform 2 (UniProt P27824),0.018,0.131,-0.004,-0.015,-0.004
BBS7 (UniProt Q8IWZ6),-0.006,-0.354,0.133,-0.015,-0.007
CDK17 isoform 2 (UniProt Q00537),0.01,0.174,0.565 (active),0.103,-0.162
ATP9B (UniProt O43861),0.013,0.012,0.005,-0.045,0
CDK9 isoform 2 (UniProt P50750),0.081,-0.198,0.164,0.402,0.038
CHAC2 (UniProt Q8WUX2),-0.158,0.066,-0.02,-0.012,-0.052
CCDC32 isoform 2 (UniProt Q9BV29),0.005,0.058,-0.044,0.009,-0.042
CDK5 (UniProt Q00535),-0.036,-0.232,0.855 (active),0.179,0.036
CAMLG (UniProt P49069),-0.009,-0.15,-0.027,0.006,0.001
CES2 isoform 4 (UniProt O00748),0.049,0.307,-0.093,0.177,-0.034
CCNK isoform 4 (UniProt O75909),0.032,0.093,-0.007,-0.051,-0.002
BTK isoform 2 (UniProt Q06187),0.439 (active),-0.322 (active),0.066,0.012,0.3
CAMKK1 isoform 2 (UniProt Q8N5S9),0.006,-0.255,0.072,-0.007,-0.078
CASP9 (UniProt P55211),0.011,-0.342 (active),-0.004,0.019,-0.002
BCKDHB (UniProt P21953),0.055,-0.275 (active),0.076,0.072,-0.123
CHD4 isoform 2 (UniProt Q14839),0.023,-0.284 (active),-0.006,0.015,-0.01

Target,log2 fold change [1],log2 fold change (vorinostat),log2 fold change (silmitasertib),log2 fold change [2],log2 fold change (entospletinib)
CASP6 (UniProt P55212),-0.014,-0.049,0.045,-0.018,-0.01
BTAF1 (UniProt O14981),0.01,-0.45 (active),0.003,-0.008,-0.031
CCNYL1 (UniProt Q8N7R7),-0.013,-0.674 (active),0.079,0.019,-0.005
BSDC1 (UniProt Q9NW68),-0.073,0.13,-0.018,0.024,-0.002
CDC25C (UniProt P30307),-0.019,-0.271 (active),0.009,0.026,-0.01
CBX5 (UniProt P45973),0.033,-0.062,-0.005,-0.048,0.014
C12orf45 (UniProt Q8N5I9),0.063,0.012,-0.059,-0.027,0
CDK13 (UniProt Q14004),-0.089,-0.088,0.093,-0.012,-0.013
CEBPZOS (UniProt A8MTT3),-0.113,0.082,-0.004,-0.025,-0.037
ATP6V1B1 (UniProt P15313),-0.005,0.083,-0.013,-0.006,0.014
C2CD5 isoform 3 (UniProt Q86YS7),0.01,0.086,-0.059,0.049,0.009
CDS2 (UniProt O95674),0.007,0.093,0.024,-0.065,-0.028
ATP11A (UniProt P98196),0.168,-0.265 (active),0.106,0.009,-0.054
C19orf54 (UniProt Q5BKX5),-0.052,-0.381 (active),-0.004,-0.006,0.009
CBX1 (UniProt P83916),0.029,0.092,-0.046,-0.01,-0.018
CCDC47 (UniProt Q96A33),0.002,0.207 (active),0.026,0.011,-0.007
CDC45 isoform 3 (UniProt O75419),-0.021,-0.487 (active),0.012,0.015,0.03
CARS isoform 3 (UniProt P49589),0.018,-0.254 (active),0.018,-0.049,0.008
BMS1 (UniProt Q14692),0.024,-0.037,0.04,0.033,0.045
CEP41 (UniProt Q9BYV8),0.002,-0.558 (active),-0.026,-0.152,-0.017
BET1 (UniProt O15155),0.015,-0.042,-0.008,-0.01,0.035
CCNB1 (UniProt P14635),0.05,-0.008,-0.013,-0.02,-0.009
C1orf112 (UniProt Q9NSG2),-0.075,-0.095,-0.084,0.003,-0.037
BLOC1S6 (UniProt Q9UL45),-0.022,-0.386 (active),0.004,0.011,0.046
CDAN1 (UniProt Q8IWY9),0.019,-0.326 (active),0.05,0.056,-0.006
CDK2 (UniProt P24941),-0.02,0.006,0.248,0.202,0.039
